# VP16 counter: counter-screen for ROR gamma inhibitors: Gal4-VP16 reporter | Potency, µM (highest dose often 53.6 µM), without a hit: at the highest dose activity, negative = inhibition, most hits filed as inhibitors | 3.5% of 310,000 active | Drosophila S2 Gal4-VP16 UAS-luciferase, luminescence, 20 h;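 also: Gal4-VP16 expression switched on by copper sulfate through the metallothionein promoter; potency is read from the fitted curve at half-maximal effect; % is scaled to controls: 0 for no effect and ±100 for the full control effect; nearly all actives have a fitted effect of over 50% in size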
# IL1B secr inh: inhibitors of inflammasome signaling (IL-1 beta secretion) | THP-1 LPS/ATP IL-1B secretion, AlphaLISA, 16 h; hits give low values | activity change, % at 57.5 µM | 4.7% of 360,000 active | AID 743279; in the data active = activity change below about -50%; inconclusive = mostly about -30% to -49%; also: % is scaled to controls: 0 for no effect and ±100 for the full control effect
#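 THP-1 cells pretreated 1 hr with compounds (up to 57.5 uM final), then stimulated with LPS (250 ng/mL final) plus ATP (1.25 mM final); secreted IL-1B measured by AlphaLISA after 16 hr, decreased signal indicating inhibition.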
# RORg inh: inhibitors of mouse ROR gamma transcriptional activity; P51450; Drosophila S2 Gal4-RORgamma UAS-luciferase reporter, 20 h; Potency, µM (highest dose often 53.6 µM), without a hit: at the top dose activity change, negative = inhibition, actives largely listed as inhibitors; 5.4% of 310,000 active; also: potency is read from the fitted curve at half-maximal effect; % is scaled to controls: 0 for no effect and ±100 for the full control effect; nearly all actives have a fitted effect of over 60% in size
# Target sequence (P51450 whole entry, looked up, the tested form may be a part): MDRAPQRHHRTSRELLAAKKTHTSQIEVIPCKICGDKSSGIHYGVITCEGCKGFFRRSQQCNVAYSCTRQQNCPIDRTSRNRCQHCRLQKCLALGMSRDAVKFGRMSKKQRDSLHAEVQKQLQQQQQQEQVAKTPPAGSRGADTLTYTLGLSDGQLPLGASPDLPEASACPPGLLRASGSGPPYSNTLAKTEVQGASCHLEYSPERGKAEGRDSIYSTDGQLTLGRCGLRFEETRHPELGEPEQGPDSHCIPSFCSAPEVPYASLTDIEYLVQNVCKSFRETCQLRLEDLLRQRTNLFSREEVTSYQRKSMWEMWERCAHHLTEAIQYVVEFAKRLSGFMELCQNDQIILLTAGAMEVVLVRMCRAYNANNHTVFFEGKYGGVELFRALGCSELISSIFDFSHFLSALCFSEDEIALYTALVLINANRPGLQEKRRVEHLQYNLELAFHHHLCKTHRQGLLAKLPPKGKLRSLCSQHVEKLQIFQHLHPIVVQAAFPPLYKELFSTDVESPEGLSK
#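 In this cell-based reporter format, copper sulfate (700 uM final) drives Gal4–ROR gamma fusion expression from a metallothionein promoter in Drosophila Schneider cells; compounds preincubated 1 hr, reporter read after 20 hr at ambient temperature.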
# SW480 rereplic: DNA re-replication induction in SW480 cells; Potency, µM (doses to about 46.1 µM), for inactives: at the top dose re-replication activation, most hits filed as activators; 1.8% of 340,000 active; SW480 DNA re-replication, Hoechst DNA content imaging, 48 h; also: potency is read from the fitted curve at half-maximal effect; % of control where 0% means no effect; nearly all actives have a fitted effect of over 55% in size
#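 Hoechst fluorescence of nuclei (405 nm excitation, 500-530 nm emission) measured by plate-scanning imager after 48 hr compound exposure at 37 C; re-replication scored as increased number of nuclei with elevated intensity.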
# MCF10A rerep: inducers of DNA re-replication in MCF 10A breast cells; Potency, µM (highest dose often 46.1 µM), for inactives: at the highest dose activity, positive = re-replication, most hits filed as activators; 2.9% of 350,000 active; MCF 10A DNA re-replication, Hoechst nuclear intensity, 48 h; also: potency is read from the fitted curve at half-maximal effect; % of control where 0% means no effect; nearly all actives have a fitted effect of over 50% in size
# * = called active by the depositor; ? = inconclusive; nt = no result given; [ ] = remark or other dose. An excerpt weighted towards active compounds, which were near 11% of everything screened. Unless noted, calls follow the shape of the dose curve; as a rule, active = well fitted curve in the direction sought with a large enough effect; inconclusive = small, poorly fitted or top-dose-only effect, or another doubt; inactive = no such curve, though single readings can be large; an effect the other way counts as inactive or inconclusive.
SMILES,VP16 counter,IL1B secr inh,RORg inh,SW480 rereplic,MCF10A rerep
CCN(CC)C(=O)[C@H]1C[C@H](CC(=O)NC/C=C(\C)CCC=C(C)C)C(=O)N2CCc3c([nH]c4ccc(Cl)cc34)[C@]12C,nt,-4,nt,7%,-5%
c1ccc2c(c1)ncn2Cc1nnc2sc(-c3ccncc3)nn12,2%,-5,?,-5%,3%
CC(=O)N1CCC2(CCN(Cc3ccccc3)CC2)CC1,-1%,nt,-9%,nt,nt
O=C(c1c[nH]c2ccccc12)C(O)C(c1ccccc1)N1CCOCC1 (configuration not stated),7%,19,8%,2%,2%
COCCn1c(C)cc(C(=O)CSc2cc(C)c3ccccc3n2)c1C,-2%,-69*,?,14%,27%
COc1ccc(C(=O)NCCCC2CCCC2)cc1OC1CCN(C(C)C)CC1,nt,-22,nt,nt,nt
COc1ccc(NC(=O)N2CC[C@@]3(CCCN(S(C)(=O)=O)C3)C2)cc1,-10%,nt,-13%,nt,nt
CCN1C(=O)CS/C1=N\S(=O)(=O)c1ccc(Cl)cc1,-7%,2,5%,-3%,-2%
O=C1C2=CC[C@H]3C(=O)N(C4CCCCC4)C(=O)[C@@H]3[C@@H]2[C@H](O)[C@@H]2O[C@H]12,?,nt,2µM*,nt,nt
CCN(CC(=O)Nc1ccc(N2CCOCC2)cc1)Cc1nc2ccccc2c(=O)[nH]1,13µM*,-13,4µM*,-1%,16%
CCN(CC)c1ccc(/C=N/NC(=O)c2cc(C)nc3ccccc23)cc1,?,-20,11µM*,3%[9.22 µM],?
O=S(=O)(NOCc1ccc(Cl)cc1)c1ccc(Cl)cc1,-4%,1,4%,4%,?
Nc1c(C(=O)Nc2ccccc2)sc2nc3c(c(-c4ccco4)c12)CCCC3,-7%,-51*,26%,?,?
COc1ccc(NC(=O)Nc2sc(=S)n(C)c2C)cc1,0%,-13,?,-5%,-18%
CC(C)(C)OC(=O)NCc1ccc(NC(=O)c2nc[nH]c2C(=O)NCCNC(=O)c2[nH]cnc2C(=O)Nc2ccc(CNC(=O)OC(C)(C)C)cc2)cc1,nt,60,nt,?,23µM*
CC(NC(=O)Oc1cccc2ccccc12)c1ccccc1 (configuration not stated),nt,20,nt,2%,-4%
O=C(C[C@H]1C(=O)N(C2CCCCC2)C[C@@H]1c1ccccc1)Nc1ccc(Br)cc1,nt,14,nt,nt,nt
COc1cccc(N2CCN(C(=O)CCCCCNc3nc(=S)[nH]c4ccccc34)CC2)c1,?,-175*,8.9µM*,?,28%
COc1ccc(-n2c(=O)c(-c3cccc(F)c3)nc3cncnc32)cc1,5%,nt,9%,nt,nt
S=c1[nH]nc(-c2ccco2)n1/N=C/c1ccc(Cl)cc1Cl,18µM*,0,5.6µM*,?,?
Cc1ccc2c(c1)=N/C(=N\c1[nH]c(O)c3ccccc13)N=2,nt,-102*,nt,nt,nt
Oc1ccc(C[C@@H]2CNC(=S)N2CCCCC2CCCCC2)cc1,?,-3,8.9µM*,-7%,?
Cc1n[nH]c(=S)n1/N=C/c1ccc(OCc2ccc(Cl)cc2)cc1,-13%,0,5.6µM*,-10%,12%
Cc1ccccc1NC(=O)c1ccccc1NC(=O)Cc1cccc2ccccc12,?,-5,-7%,-5%,?
Cc1ccc2nc(-c3ccc(-c4ccccn4)s3)cn2c1,0.89µM*,-19,0.18µM*,0%,7%
SMILES,VP16 counter,IL1B secr inh,RORg inh,SW480 rereplic,MCF10A rerep
CCc1ccc(-c2cc(C(F)(F)F)n3nc(C(=O)Nc4c(C)nn(Cc5ccccc5C)c4C)cc3n2)s1,9%,19,-15%,2.6µM*,?
CCOc1ccc(NC(=O)CSc2nc3[nH]ncc3c(=O)n2-c2ccccc2OC)cc1,-11%,-66*,1%,-6%,7%
O=C(NC1CCCCC1)C(c1ccnc2ccccc12)N1CCc2ccccc2C1 (configuration not stated),nt,53,nt,nt,nt
O=C(NC(=S)NNC(=O)[C@H]1C[C@@H]1c1ccccc1)c1ccc(F)cc1,?,67,10µM*,-2%,?
COn1c(=S)[nH]c2ccccc2c1=O,2%,-19,?,-3%,-2%
COc1ccc(-c2cc3ccc(O)cc3oc2=O)cc1,-6%,-5,-13%,18µM*,18µM*
COc1ccc(/C=C2\SC(=S)N(CCC(=O)NCCCn3ccnc3)C2=O)cc1,9%,-27,7%,-23%,1%
NC(=O)C1(N2CCCCC2)CCN(c2nc(-c3ccccc3)cs2)CC1,9%,-8,17%,3%,7%
COc1ccc(-c2ccc3c(c2)S(=O)(=O)c2cccc(C(=O)NCc4cc(C)oc4C(F)(F)F)c2C3=O)cc1OC,nt,3,nt,0%,?
